Results from PubChem BioAssay AID2153 (The Scripps Research Institute Molecular Screening Center, 2009).
Out of some 2,400 compounds screened, about 2,000 (83%) were called active.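 The calls were made as follows: active = inhibition above the solvent-only control well mean plus 3 SD, limit set per screening run (cut at about 23% in these data); inactive = the rest.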 So high a share suggests a set chosen from earlier hits. A selection follows.

Molecular target: Guanyl-specific ribonuclease T1 (Aspergillus oryzae (strain ATCC 42149 / RIB 40)) (UniProt P00651)
Sequence (P00651 whole entry, looked up): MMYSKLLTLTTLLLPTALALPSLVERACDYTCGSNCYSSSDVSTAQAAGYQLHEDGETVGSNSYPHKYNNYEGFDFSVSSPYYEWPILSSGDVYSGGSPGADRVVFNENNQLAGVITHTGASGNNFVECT
Experiment: blockers of Aspergillus RNase T1 cleavage – biochemical, fluorescence polarization, counter-screen for TPT1 inhibitor project (AID 2153);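 also: plate controls were DMSO wells with enzyme for no effect and wells without RNase T1 for full effect; inhibitors block cleavage so intact labeled substrate keeps polarization high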
Conditions: 1536-well, at 5 µM, stronger effect = higher value

Row | Compound | inhibition
1 | CC/C(=N\NC(=O)c1ccccc1O)c1c(O)n(Cc2ccccc2)c(=O)[nH]c1=O | 35.2% (active)
2 | O=C1NC(=O)N(Cc2ccco2)C(=O)/C1=C\c1ccc(-c2ccc(F)cc2)o1 | 20.3% (inactive)
3 | COc1ccccc1N=Nc1c(O)[nH]c(=S)[nH]c1=O | 77.7% (active)
4 | COc1ccc(N2C(=O)/C(=C/c3ccco3)C(=O)NC2=S)cc1 | 24.8% (active)
5 | O=C1CC(=O)N(Cc2ccccc2)C(=O)N1CCCCCCN1C(=O)CC(=O)N(Cc2ccccc2)C1=O | 34.1% (active)
6 | O=C1NC(=O)N(Cc2ccco2)C(=O)/C1=C\c1cccn1CCOc1ccccc1 | 11.7% (inactive)
7 | CCCCC(=O)N/N=C/c1c(O)n(CC)c(=S)n(CC)c1=O | 110% (active)
8 | CCN1C(=O)C(=Cc2c(C)n(CC(=O)NCC3CCCO3)c3ccccc23)C(=O)N(CC)C1=S (centres undefined) | 26.4% (active)
9 | CC(C)n1c(=O)c(C=Nc2ccc(Br)cc2)c(O)n(Cc2ccco2)c1=O | 28.4% (active)
